# Assay outcomes from PubChem.
# Only some compounds are listed: those with a hit (about 1.8% of all), similar ones and a draw of the others.
# GC-A act: GC-A (human) enzyme activation; P16066; HEK293 GC-A cells, cGMP TR-FRET, EC30 ANP; 0% at EC30 ANP, 100% saturating ANP; activation, % at 10 µM; 370,000 compounds, 0.14% hits; AID 1671463; in the data active = activation above about 40%
# Target sequence (P16066 whole entry, looked up): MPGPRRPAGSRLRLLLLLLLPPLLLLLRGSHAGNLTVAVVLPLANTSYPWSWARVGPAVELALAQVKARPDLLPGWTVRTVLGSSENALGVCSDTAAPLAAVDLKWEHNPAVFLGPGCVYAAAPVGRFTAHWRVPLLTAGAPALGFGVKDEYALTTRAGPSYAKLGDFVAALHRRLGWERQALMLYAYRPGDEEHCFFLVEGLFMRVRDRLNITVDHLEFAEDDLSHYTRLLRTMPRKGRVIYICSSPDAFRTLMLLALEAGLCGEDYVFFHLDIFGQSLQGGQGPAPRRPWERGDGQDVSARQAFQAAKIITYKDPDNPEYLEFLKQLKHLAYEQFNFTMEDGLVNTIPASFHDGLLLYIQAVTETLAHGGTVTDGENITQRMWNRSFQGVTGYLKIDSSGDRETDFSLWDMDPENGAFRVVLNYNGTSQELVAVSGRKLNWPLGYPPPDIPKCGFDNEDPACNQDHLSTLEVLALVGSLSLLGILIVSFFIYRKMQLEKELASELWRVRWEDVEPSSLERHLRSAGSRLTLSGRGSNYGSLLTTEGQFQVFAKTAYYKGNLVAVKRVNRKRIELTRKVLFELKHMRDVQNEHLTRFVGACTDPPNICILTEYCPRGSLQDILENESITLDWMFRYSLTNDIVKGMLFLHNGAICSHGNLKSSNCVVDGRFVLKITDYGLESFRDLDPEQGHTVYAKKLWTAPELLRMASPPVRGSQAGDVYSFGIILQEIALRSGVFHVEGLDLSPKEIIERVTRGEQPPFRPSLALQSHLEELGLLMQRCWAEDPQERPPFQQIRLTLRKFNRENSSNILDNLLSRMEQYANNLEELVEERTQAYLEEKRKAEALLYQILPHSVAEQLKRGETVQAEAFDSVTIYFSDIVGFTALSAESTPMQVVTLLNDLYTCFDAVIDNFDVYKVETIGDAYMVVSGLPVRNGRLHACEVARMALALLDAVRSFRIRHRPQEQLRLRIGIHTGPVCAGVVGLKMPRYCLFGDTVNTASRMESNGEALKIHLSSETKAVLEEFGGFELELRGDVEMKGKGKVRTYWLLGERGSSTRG
# NPR2 activator: GC-B (human) receptor activation. 370,000 compounds, 0.11% hits. HEK293-GC-B cells, CNP EC30, cGMP TR-FRET; 0% at EC30 CNP, 100% saturating CNP. AID 1920062. activation, % at 10 µM;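 active = activation at 10 µM reaching about 35% in either raw or pattern-adjusted values, limit read from the data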
# Granule exo inh: lytic granule exocytosis inhibition; AID 651702; TALL-104 LAMP-1 surface exposure, flow cytometry; cells stimulated with thapsigargin and PMA; 360,000 compounds, 0.66% hits; inhibition, % at 10 µM;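 active = inhibition above about 55%, limit read from the data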
# Myeloid diff MLP: compounds promoting myeloid differentiation. ER-HoxA9 myeloid progenitors, lysozyme-GFP differentiation, flow cytometry. calls only at 10 µM. 360,000 compounds, 1% hits;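 active = normalized GFP-positive differentiation at or above the plate's own cutoff, the solvent-only control mean plus 3 SD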;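 note: cells exposed to compound for four days before flow analysis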
# Myeloid diff: compounds promoting myeloid differentiation; calls only; ER-HoxA9 myeloid progenitors, GFP/Mac1 double-positive flow; AID 651706; 2,300 compounds, 2% hits; shares compounds with Myeloid diff MLP;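 active = share of green or green-and-red cells above 9 and 9% in run 1 or 4 and 3% in run 2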
# GFP autofluor: counter-screen for myeloid differentiation promoters: compound fluorescence; shares compounds with Myeloid diff MLP; ER-HoxA9 myeloid progenitors, no estrogen, GFP autofluorescence flow cytometry; vehicle wells 0%, positive control 100%; fluorescence response, % (concentration not given with the values); 2,300 compounds, 7.4% hits;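 active = over 5% cells positive for green fluorescent reporter, or over 2% positive for both it and APC stain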;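 note: range taken on the double positive population between DMSO and positive control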
# An asterisk follows results filed as active; i = inactive; ? = inconclusive; / = no result shown; + = active, no number.
SMILES,GC-A act,NPR2 activator,Granule exo inh,Myeloid diff MLP,Myeloid diff,GFP autofluor
COc1ccc(-n2nnnc2SCC(=O)Nc2nnc(C)s2)cc1,2,-8,-1,+,i,1
COc1cccc(C2=Nn3c(nnc3-c3ccccc3O)SC2)c1,5,4,2,i,/,/
COc1ccc(C2C(=O)N(C3CCCCC3)CC(=O)N2Cc2ccc3c(c2)OCO3)cc1 (stereo not given),3,3,-4,i,i,4
CC(=O)c1ccc(NC(=O)c2ccc3c(c2)C(=O)N(c2ccccn2)C3=O)cc1,22,3,-9,i,/,/
O=C(NC1CCCCCCC1)C1CCN(c2nc3ccccc3o2)CC1,2,8,-2,i,i,1
Oc1ccc(/C=N/NC(=S)Nc2cccnc2)cc1,-5,-4,-2,i,i,0
Cc1cccnc1C(NC(=O)C1CCN(Cc2ccc(Oc3ccccc3)cc2)CC1)c1ccccc1 (stereo not given),/,/,6,i,/,/
CCCCn1c2c(c(=N)c3c1CCC3)CCC2,5,0,-3,i,i,0
COc1ccccc1NC(=O)Nc1sccc1-c1nc2ccccc2s1,3,4,19,+,i,0
CCOC(=O)c1ccc(S(=O)(=O)N2CCN(C(=O)c3cccc(S(=O)(=O)N4CC(C)OC(C)C4)c3)CC2)cc1 (stereo not given),-2,-1,1,i,/,/
O=C(Nc1nc2ncccn2c1-c1ccc(C(F)(F)F)cc1)c1ccccc1,3,-2,/,/,/,/
CCN(Cc1ccccc1)C(=O)c1[nH]c2ccc(OC)cc2c1C,-4,1,-4,i,/,/
COc1cccc(NC(=O)CN(C)C(=O)CNC(=O)c2ccc(Oc3ccccc3)cc2)c1,18,0,23,i,/,/
C=CCn1c(N2CCN(c3ccc(OC)cc3)CC2)nc2c1c(=O)[nH]c(=O)n2C,-4,-1,-3,i,i,0
Cc1cnc(NC(=O)Cc2ccccc2Cl)s1,2,1,-14,i,i,0
Cn1c(=O)c2ccccc2n(Cc2ccccc2Cl)c1=O,11,21,8,i,i,0
Cc1ccccc1S(=O)(=O)N(C)C[C@@H]1OCc2ccccc2-c2c(n(C)c3ccccc23)C(=O)N([C@H](C)CO)C[C@@H]1C,-2,-1,-3,i,/,/
CCOc1ccccc1CSc1nc2ccccc2[nH]1,-2,-1,4,i,i,0
O=C(CCc1ccccc1)N[C@H]1[C@@H](OC(=O)c2cnccn2)CCC[C@@]12C(=O)N(Cc1ccccc1)c1ccccc12,-4,-15,/,/,/,/
O=C(O)c1cccc(NC(=O)c2cn(-c3ccccc3)nc2-c2cc3ccccc3o2)c1,-4,-10,-4,i,/,/
COC(=O)CNC(=O)CNC1(C(=O)NCCc2c[nH]c3ccccc23)CCCCC1,0,-2,/,/,/,/
Cc1ccc(OCc2nnc(SCc3nc4ccccc4[nH]3)n2Cc2ccco2)cc1,-18,-11,34,+,+,0
COc1cc(OC)c(NC(=O)c2cc3ccccc3cc2O)cc1Cl,7,2,0,i,/,/
CCOc1ccc(C(=O)N2CCC(C(=O)c3ccc4c(c3)OCCO4)CC2)cc1,3,1,-5,i,i,0
O=S(=O)(c1ccc2c(c1)OCCO2)N1CCN(c2nc3ccccc3s2)CC1,-2,-1,2,i,i,0
SMILES,GC-A act,NPR2 activator,Granule exo inh,Myeloid diff MLP,Myeloid diff,GFP autofluor
N#CCCn1cc(C=C(C#N)C#N)c(-c2ccc(Cl)cc2)n1,4,2,0,i,/,/
CCOC(=O)c1c(C)[nH]c(C(=O)COC(=O)c2ccc(F)c(S(=O)(=O)N3CCOCC3)c2)c1C,2,3,4,+,i,1
CNc1ccc(C(=O)N2CCN(S(=O)(=O)c3ccc4c(c3)OCCCO4)CC2)cc1[N+](=O)[O-],-2,0,-7,+,/,/
C#CC[N+](CC)(CC)CC#Cc1cccc(Cl)c1,1,4,-4,+,i,1
CCCCCCCCN1CN2Cc3cc(OC)ccc3C2CS1(=O)=O (stereo not given),2,6,/,/,/,/
O=C(CCc1nnc2ccc(NCc3ccco3)nn12)N1CCN(c2ccccc2)CC1,0,-7,2,?,/,/
Cc1ccc(-c2nc3cnccn3c2Nc2ccc3c(c2)OCO3)o1,18,17,2,i,/,/
C=CCNC(=O)CN(C(=O)c1csc2ccc(Cl)cc12)c1cccc(Br)c1,-13,-16,/,/,/,/
CCOC(=O)c1sc2ncc([N+](=O)[O-])cc2c1N,4,1,-4,i,/,/
O=C(NCc1ccccc1)C1CCN(c2nc(-c3ccc(Br)cc3)cs2)CC1,5,-12,/,/,/,/
O=C(NCCCC1CCCC1)C1CCC(=O)N(Cc2cccc(C(F)(F)F)c2)C1 (stereo not given),-3,-2,0,+,i,0
CC1(C)CC(=O)C2=C(C1)N(Cc1ccco1)C(=O)C2(NC(=O)C1CCCCC1)C(F)(F)F (stereo not given),2,-4,12,i,i,0
O=C(NCc1ccc2c(c1)OCO2)C(=O)NCC1OCCN1S(=O)(=O)c1ccccc1 (stereo not given),3,-1,0,i,/,/
c1ccc(Cc2nn3c(Cn4nnc5ccccc54)nnc3s2)cc1,6,4,1,i,i,0
COC(=O)[C@H](CC(C)C)N(CCCc1cn(CC2CCCCC2)nn1)S(=O)(=O)c1ccccc1Br,-3,3,/,/,/,/
Cc1ccc(CSCC(=O)N2CCN(c3ccc(F)cc3)CC2)cc1,3,-1,-2,i,i,1
COc1ccc(CN2CC(=O)N(c3ccccc3OC)C2=S)cc1OC,6,1,-1,i,/,/
Nc1ccccc1C(=O)NNC1=C(C(=O)C(F)(F)F)CCC1,-3,7,0,+,i,2
Nc1c(C(=O)NCC(O)c2ccccc2)cnn1-c1ccccc1 (stereo not given),2,0,/,/,/,/
COC(=O)c1sccc1NC(=S)Nc1cccc(F)c1,1,6,-6,i,/,/
COc1ccc(NC(=O)N2CCCC2C(=O)NCCc2ccccc2)cc1 (stereo not given),3,4,-3,i,i,0
CN(C)c1ccc(/C=C2\SC(=S)N(Nc3ncc(C(F)(F)F)cc3Cl)C2=O)cc1,-1,-2,1,+,/,/
O=C(O)Cc1sc(NC2CCCCC2)nc1-c1ccc(Cl)cc1,3,3,-1,+,/,/
O=C1/C(=C\c2ccco2)CCC/C1=C\c1ccco1,-3,0,-1,+,i,37*
O=C(CSc1nnc(-c2ccccc2F)n1Cc1ccco1)Nc1ccccc1-c1ccccc1,-7,-12,/,/,/,/
COC(=O)c1cc(S(=O)(=O)N2CCCCC2)ccc1N1CCOCC1,0,0,-5,/,/,/
